Experimental data: PubChem BioAssay (EPA / NIEHS)
Results filed as inconclusive are left out. Calls of active or inactive are those of the source. The calls were made as follows: active = hit-call score of the fitted dose curve at least 0.9, where 1 is the maximum; inconclusive = response in the unintended direction; inactive = score below 0.9.

molecular target: human RAR-related Orphan Receptor beta (RORb), RORB (gene 6096) (UniProt Q92753); assay: ATG_RORb_TRANS: Attagene TRANS-FACTORIAL HepG2 Assay for human RAR-related Orphan Receptor beta (RORb) (AID 2283010)
Method: ATG_TRANS is a cell-based, multiplexed-readout assay that uses HepG2, a human liver cell line, with measurements taken at 24 hours after chemical dosing in a 24-well plate.ATG_RORb_TRANS is one of 30 assay component(s) measured or calculated from the ATG_TRANS assay. It is designed to make measurements of mRNA induction, a form of inducible reporter, as detected with fluorescence intensity signals by Reverse transcription polymerase chain reaction (RT-PCR) and Capillary electrophoresis technology.Data from the assay component ATG_RORb_TRANS was analyzed into 1 assay endpoint. This assay endpoint, ATG_RORb_TRANS, was analyzed in the positive analysis fitting direction relative to DMSO as the negative control and baseline of activity. Using a type of inducible reporter, measures of mRNA for gain-of-signal activity can be used to understand the reporter gene at the transcription factor-level as they relate to the gene RORB. Furthermore, this assay endpoint can be referred to as a primary readout, because this assay has produced multiple assay endpoints where this one serves a reporter gene function. To generalize the intended target to other relatable targets, this assay endpoint is annotated to the nuclear receptor intended target family, where the subfamily is orphan.
Human liver HepG2 cells are transiently transfected with multiple reporter transcription units (MRTUs) in 6-well plates using FuGene 6 reagent (Roche; 3 ml FuGene/1 mg DNA). The MRTU constructs are regulated by a cis-regulating element (promoter). […] A major difference between the CIS and TRANS system is that in CIS activities of endogenous TFs are measured, whereas the TRANS assay evaluates changes in activities of exogenous, chimeric NR-Gal4 proteins. […] At the end of 24 hour incubation, total RNA was isolated using TriZol reagent (Invitrogen). The isolated RNA is then reverse-transcribed using oligo(dT) primer and Mo-MLV reverse transcriptase (Invitrogen) with DNAse I (Ambion) treatment for 30 min. The one-tenth of the produced cDNA was amplified by PCR using Taq DNA polymerase (Invitrogen) and two reporter sequence-specific primers. The PCR products were fluorescently labeled by primer extension with 6-arboxyfluorescein (6-FAM) 5'-labeled reporter sequence-specific primer (2 min at 95 C, 20 s at 68 C and 10 min at 72 C) and these products were digested with 5U of HpaI (New England Biolabs) for 2h at 37 C. The fragments were purified using Qiaquick PCR columns (Qiagen), analyzed on an ABI 3130xL genetic analyzer (Applied Biosystems) with peak positions identified by using a set of X-rhodamine (ROX)-labeled MapMarker1000 molecular weight standards (BioVentures). The raw capillary electrophoresis data was processed using Attagraph software (Attagene).

Chain of human RAR-related Orphan Receptor beta (RORb), RORB (gene 6096) (Q92753 whole entry, looked up): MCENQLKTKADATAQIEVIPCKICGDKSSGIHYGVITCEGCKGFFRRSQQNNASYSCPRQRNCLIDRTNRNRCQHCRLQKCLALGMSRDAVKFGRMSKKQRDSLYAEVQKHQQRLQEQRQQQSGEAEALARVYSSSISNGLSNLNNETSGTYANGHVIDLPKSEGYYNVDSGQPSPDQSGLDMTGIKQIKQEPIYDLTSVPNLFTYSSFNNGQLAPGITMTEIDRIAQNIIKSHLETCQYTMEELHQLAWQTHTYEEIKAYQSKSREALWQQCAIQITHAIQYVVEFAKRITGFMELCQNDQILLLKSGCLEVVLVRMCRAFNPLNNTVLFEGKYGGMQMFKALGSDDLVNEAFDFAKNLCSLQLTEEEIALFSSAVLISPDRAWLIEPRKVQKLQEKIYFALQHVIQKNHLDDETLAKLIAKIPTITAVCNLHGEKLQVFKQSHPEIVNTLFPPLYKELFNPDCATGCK

Compound | outcome
CCC(C)(C)C1CCC(O)CC1 (stereo not drawn) | inactive
Cc1ccc(S(=O)(=O)O)c(C)c1 | inactive
O=C(O)c1ccccc1C(c1ccc(O)cc1)c1ccc(O)cc1 | inactive
CCCCCCCC(=O)O | inactive
NC(=O)N1C(=O)C(C(=O)c2cc(Cl)cs2)c2cc(F)c(Cl)cc21 (stereo not drawn) | inactive
CCCOc1sc(C(=O)N2CCC(c3cc(CN)ccc3F)CC2)c(C)c1Br | inactive
CC(C)(C)c1cccc(C(C)(C)C)c1O | inactive
CC(C)(C)c1ccc(O)c(C(C)(C)C)c1 | inactive
CC(C)(C)CC(C)(C)c1ccc(O)c(-n2nc3ccccc3n2)c1 | inactive
O=C(OCCOCCOC(=O)c1ccccc1)c1ccccc1 | inactive
OCCC(F)(F)C(F)(F)C(F)(F)C(F)(F)C(F)(F)C(F)(F)F | inactive
CCOC(=O)CC(O)(CC(=O)OCC)C(=O)OCC | inactive
CCN(CC)CCNc1ccc(CNC=O)c2sc3ccc(OC)cc3c(=O)c12 | inactive
CC(O)C(=O)O (stereo not drawn) | inactive
CCCCC(CC)COC(=O)CCCCC(=O)OCc1ccccc1 (stereo not drawn) | inactive
CC[C@H](c1ccc(O)cc1)[C@@H](CC)c1ccc(O)cc1 | inactive
OCCC(F)(F)C(F)(F)C(F)(F)C(F)(F)C(F)(F)C(F)(F)C(F)(F)C(F)(F)F | inactive
c1ccc2cc3c(ccc4ccccc43)cc2c1 | inactive
O=C1OC2(c3ccccc31)c1cc(Br)c(O)c(Br)c1Oc1c2cc(Br)c(O)c1Br | inactive
O=c1c(-c2ccc(O)cc2)coc2cc(O)ccc12 | inactive
C[C@@H]1C[C@H]2[C@@H]3CCC4=CC(=O)C=C[C@]4(C)[C@@]3(F)[C@@H](O)C[C@]2(C)[C@@]1(O)C(=O)COP(=O)(O)O | inactive
CCCCC(CC)COC(=O)CCCCC(=O)OCC(CC)CCCC (stereo not drawn) | inactive
CCCCCCCCCCCCCC[N+](C)(C)C | inactive
CN1CCN(c2ccccc2/C=C2\SCCN(c3ccc(Cl)c(Cl)c3)C2=O)CC1 | inactive
N#C[C@@H]1CC(F)(F)CN1C(=O)CNC1CC2CCC(C1)N2c1ncccn1 (stereo partly drawn) | inactive
Nc1cccc2c(N)cccc12 | inactive
